# An excerpt weighted towards active compounds, which were near 2.4% of everything screened.
# CHRM1 PAM – positive allosteric modulators of human M1 muscarinic receptor. P11229. CHO-K1 hM1, Fluo-8 calcium fluorescence, ACh EC20; 0% = ACh EC20, 100% = maximal ACh. activation, % at 3 µM. 0.088% of 360,000 active. AID 588819; in the data active = activation above about 19%, passing the limit was not always enough
# Target sequence (P11229 whole entry, looked up): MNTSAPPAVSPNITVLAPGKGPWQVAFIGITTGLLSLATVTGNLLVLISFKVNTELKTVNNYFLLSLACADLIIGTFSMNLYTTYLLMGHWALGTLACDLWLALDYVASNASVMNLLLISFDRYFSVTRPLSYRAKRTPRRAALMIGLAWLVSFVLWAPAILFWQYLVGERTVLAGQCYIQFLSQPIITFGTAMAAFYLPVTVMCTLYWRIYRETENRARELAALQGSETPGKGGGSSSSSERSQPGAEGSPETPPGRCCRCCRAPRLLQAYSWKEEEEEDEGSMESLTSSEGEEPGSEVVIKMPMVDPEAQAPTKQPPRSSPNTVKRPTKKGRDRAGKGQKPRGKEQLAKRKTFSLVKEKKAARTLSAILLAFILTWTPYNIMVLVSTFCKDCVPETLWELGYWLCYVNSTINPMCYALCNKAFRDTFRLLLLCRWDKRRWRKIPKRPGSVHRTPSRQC
# M1 ag parental – counter-screen for M1 agonists: effect in parental CHO-K1 cells; Fluo-8 calcium fluorescence; scaled to maximal ATP response, vehicle zero; AID 602248; 0.48% of 360,000 active; activation, % at 3 µM; in the data active = activation above about 15%;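 also: untransfected CHO-K1 host cells lacking M1 receptor as counterscreen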
# CHRM1 agonist – agonists of human M1 muscarinic receptor; activation, % at 3 µM; CHO-K1 hM1, Fluo-8 calcium fluorescence, agonist mode; 0% DMSO, 100% acetylcholine EC100; P11229; 0.33% of 360,000 active;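 active = activation above the run's mean compound activation plus 3 SD, cut at about 16% in these data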;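 also: peak over basal fluorescence ratio within a 140 s kinetic read after compound addition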
# CHO-K1 Ca antag – nonselective inhibitor or artifact in parental CHO-K1 cells. ATP-induced calcium, Fluo-8 fluorescence. inhibition, % at 3 µM. 0.6% of 360,000 active. AID 602250;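 active = inhibition above a per-plate cutoff, the plate's mean sample inhibition plus 3 SD, cut at about 24% in these data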
# CHO-K1 Ca PAM – nonselective activator or artifact in parental CHO-K1 calcium assay. ATP EC20, Fluo-8 calcium fluorescence; 0% at ATP EC20, 100% at ATP max. activation, % at 3 µM. 0.02% of 360,000 active;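 active = activation above the run cutoff, the mean activation of all test compounds plus 3 SD, cut at about 40% in these data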;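 also: peak over basal fluorescence ratio in a 140 s read after ATP addition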
# M1 antag – human CHRM1 antagonism; 1.3% of 360,000 active; CHO-K1 hM1, Fluo-8 calcium fluorescence, ACh EC80 antagonist; inhibition, % at 3 µM; P11229;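 active = percent inhibition above its own plate's cutoff, namely the mean of that plate's compound wells plus 3 SD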;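 also: peak over basal fluorescence ratio during 140 s after agonist addition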
# Hits are given with their value; n = inactive; x = not tested or not shown.
SMILES,CHRM1 PAM,M1 ag parental,CHRM1 agonist,CHO-K1 Ca antag,CHO-K1 Ca PAM,M1 antag
Cc1nn(-c2ccc(F)cc2)c(-n2cccc2)c1C(=O)N1CCN(C(=O)c2ccco2)CC1,n,n,n,n,n,n
Cc1nnc(NC(=O)c2ccc3ccccc3n2)s1,n,20,n,n,n,n
COc1cccc(C(=O)N2CCC[C@@H]2C(=O)N2CCC[C@H]2C(=O)NCc2ccncc2)c1,x,n,x,n,n,x
CCN(CC)C(=O)C1=C(C)N(CCC2=CCCCC2)C(=O)C(CC(=O)NCCN2CCOCC2)C1 (stereo not given),n,n,n,n,n,n
CC(C)Cc1ccc(C(C)C(=O)Nc2cccnc2)cc1 (stereo not given),n,16,n,n,n,32
OC(CCCC(O)c1ccccc1)c1ccccc1 (stereo not given),n,n,n,n,n,n
CCn1c(SCC(=O)Nc2ccc(OC)cc2OC)nc2nc3c(cc2c1=O)COC(C)(C)C3,n,n,n,n,n,n
CCOc1ccccc1C(C(=O)NC1CCCCC1)N(C(=O)c1csnn1)C1CC1 (stereo not given),n,n,n,n,n,n
O=C(CN1CCCCCC1)N1c2ccccc2C=Cc2ccccc21,n,n,n,n,n,98
COc1cccc(C(N)c2nc(-c3csc4ccccc34)cs2)c1 (stereo not given),n,n,n,n,n,n
O=C(Nc1ccc(Nc2ccccc2)cc1)Nc1ccccc1Cl,n,n,n,n,n,n
CC(C)C[C@H]1CN([C@@H](Cc2ccccc2)CN2CCC[C@@H]2CN2C(=O)C(=O)NC[C@@H]2Cc2ccc(O)cc2)C(=O)C(=O)N1CC1CCCCC1,n,n,n,30,n,n
CC(C)c1ccccc1NC(=O)Nc1nnc([C@H]2C[C@H](O)[C@@H](CO)O2)s1,n,n,n,n,n,n
CCN(CC)c1ccc(/C=C2/C(=O)c3ccc(C(=O)O)cc3C2=O)cc1,n,62.2,186.4,56.4,n,76.2
Cc1cc(Nc2ccccc2)nn1C(=O)c1ccc(Br)cc1,n,n,n,25.1,n,n
CC1CCCCN1C(=O)COC(=O)c1cc(-c2cccs2)nn1-c1ccccc1 (stereo not given),n,n,n,n,n,45
Cn1c(SCC(=O)Nc2ccccc2Br)nnc1-c1cnccn1,n,n,n,n,n,n
CCOCCCNC(=O)Cn1cnc2sc(C)c(S(=O)(=O)N3CCN(c4ncccn4)CC3)c2c1=O,n,n,n,n,n,n
O=C(O)c1cc(S(=O)(=O)NCCOc2ccccc2)ccc1Cl,n,n,n,n,n,n
O=C(CCN1C(=O)/C(=C\c2ccccc2)SC1=S)N1CCCCC1,n,15.1,n,n,n,n
Cc1ccc(S(=O)(=O)NCCNc2ccc([N+](=O)[O-])cc2)cc1,n,n,n,n,n,n
Cc1ccc(NS(=O)(=O)c2ccc3c(c2)n(C)c(=O)n3C)c(C)c1,n,18,n,n,n,n
CC1=NNC(=O)/C1=C\c1cn(-c2ccccc2)nc1-c1ccccc1,n,n,n,n,n,33.3
OC(CSc1ccccc1)CN1CCN(c2cccc(Cl)c2)CC1 (stereo not given),n,n,24.6,n,n,n
COc1ccc(S(=O)(=O)N(C)C[C@H]2Oc3c(NC(=O)c4ccncc4)cccc3C(=O)N([C@H](C)CO)C[C@@H]2C)cc1,n,n,n,n,n,n
SMILES,CHRM1 PAM,M1 ag parental,CHRM1 agonist,CHO-K1 Ca antag,CHO-K1 Ca PAM,M1 antag
Cc1cnc(C)c(Nc2nc(C(N)Cc3ccc(Cl)cc3)cs2)n1 (stereo not given),n,n,n,n,n,n
CC(C)C[C@@H](NC(=O)C1CCC(CNC(=O)[C@@H]2CCCN2C(=O)OC(C)(C)C)CC1)C(=O)O (stereo not given in full),n,n,n,n,n,100.8
CCN(CC)CCNC(=O)c1ccc(NC(=O)c2cccc(S(=O)(=O)N3CCCCCC3)c2)cc1,n,n,n,n,n,101
COc1ccccc1CNC(=O)c1cccc(S(=O)(=O)N2CCN(C)CC2)c1,n,n,n,n,n,n
CCOC(=O)c1ccc(NC(=O)c2ccc(C)c(S(=O)(=O)N3CCOCC3)c2)cc1,n,n,n,29.6,n,50.5
COc1ccc(CC(=O)N2CCC(CCC(=O)Nc3ccccc3)CC2)cc1,n,n,n,23.9,n,n
Fc1ccccc1C1c2[nH]c3ccccc3c2CCN1CCCn1cccn1 (stereo not given),n,n,n,n,n,38.1
O=[N+]([O-])c1ccc(CS(=O)(=O)c2ccc(Cl)cc2)cc1,n,n,n,n,n,40.9
O=C1c2cccc3cccc(c23)C(=O)N1CC1CCN(CC(O)COc2ccc3ccccc3c2)CC1 (stereo not given),n,n,n,n,n,47.5
O=C(/C=C/[C@H]1O[C@@H](n2ccc(=O)[nH]c2=O)[C@H](O)[C@@H]1O)NCc1cccnc1,n,n,n,n,n,n
COCCn1cnnc1SCC(=O)Nc1cccc(S(=O)(=O)N(C)c2ccccc2)c1,n,n,n,n,n,n
Cc1ccc(OCC(=O)NCCNC(=O)c2ccncc2)cc1C,n,n,n,n,n,n
NC(=O)C(CCCCN1CCCCC1)(c1ccccc1)c1ccccc1,n,n,n,n,n,83
COc1ccc(S(=O)(=O)NCC2CCCN(C(=O)CCSC)C2)cc1 (stereo not given),n,n,n,n,n,n
CCOC(=O)c1oc2c(O)c(O)ccc2c(=O)c1-c1nncn1-c1ccccc1,n,n,n,n,n,n
c1ccc(CC2CCN(C3=Nc4cccc5cccc3c45)CC2)cc1,n,n,n,n,n,71.7
C=CCn1c(SC(C)C(=O)NC2(C#N)CCCCC2)nnc1-c1ccc(OC)cc1 (stereo not given),n,n,n,n,n,33.0
Cc1c(C(=O)Nc2ccc3c(c2)OCCO3)sc2nc(-c3ccccc3)cn12,n,n,n,n,n,42
O=C(O)CC(SCC(=O)Nc1ccc(Cl)c(S(=O)(=O)N2CCOCC2)c1)C(=O)O (stereo not given),n,n,n,n,n,n
CC(=O)N1CCOc2ccc(S(=O)(=O)NCC3CCC(C(=O)Nc4ccc(C)cn4)CC3)cc21 (stereo not given),n,n,n,n,n,n
NC(COCc1ccccc1)c1csc(Nc2ccc(C(=O)NCCO)cc2)n1 (stereo not given),n,n,n,n,n,n
COCCCNC(=O)CCCn1c(=O)c2ccccc2n(Cc2cccc([N+](=O)[O-])c2)c1=O,n,n,n,n,n,n
COc1cc(OC)cc(C(=O)Nc2nc(CC(=O)NCc3ccccc3OC)cs2)c1,n,n,n,n,n,29
CCCc1nc(NCc2ccccn2)c2nnn(Cc3ccccc3F)c2n1,n,n,n,30,n,n
O=C(Nc1cccc(S(=O)(=O)N2CCOCC2)c1)c1cn(-c2ccccc2)nc1-c1ccccc1,n,n,n,n,n,n
CC(=O)c1cccc(NS(=O)(=O)c2ccc(NC(=O)N3CCCCC3)cc2)c1,n,n,n,n,n,36
